Test results reported in PubChem BioAssay (Tox21).
Results filed as inconclusive are left out. Entries that show only a call come without a potency. Unmarked numbers belong to inactive results. Active and inactive are the calls of the source. The call rests on the fitted dose curve; in most records, active means well fitted curve in the direction sought with a large enough effect in the repeat runs; inconclusive means weak or mixed curves; inactive means no such curve, though single readings can be large; an effect the other way counts as inactive or inconclusive.

Experiments:
[1] = target: Cytochrome P450 2C19 (Homo sapiens) (UniProt P33261); test: Cytochrome P450 Family 2 Subfamily C Member 19 (CYP2C19) small molecule antagonists: luciferase reporter qHTS assay (AID 1671197); further: nearly all actives have a fitted effect of over 65% in size; further: potency means the concentration at half of the fitted maximal effect; on activity change, negative = inhibition: series mostly up to about 120 µM
Sequence of Cytochrome P450 2C19 (Homo sapiens) (P33261 whole entry, looked up): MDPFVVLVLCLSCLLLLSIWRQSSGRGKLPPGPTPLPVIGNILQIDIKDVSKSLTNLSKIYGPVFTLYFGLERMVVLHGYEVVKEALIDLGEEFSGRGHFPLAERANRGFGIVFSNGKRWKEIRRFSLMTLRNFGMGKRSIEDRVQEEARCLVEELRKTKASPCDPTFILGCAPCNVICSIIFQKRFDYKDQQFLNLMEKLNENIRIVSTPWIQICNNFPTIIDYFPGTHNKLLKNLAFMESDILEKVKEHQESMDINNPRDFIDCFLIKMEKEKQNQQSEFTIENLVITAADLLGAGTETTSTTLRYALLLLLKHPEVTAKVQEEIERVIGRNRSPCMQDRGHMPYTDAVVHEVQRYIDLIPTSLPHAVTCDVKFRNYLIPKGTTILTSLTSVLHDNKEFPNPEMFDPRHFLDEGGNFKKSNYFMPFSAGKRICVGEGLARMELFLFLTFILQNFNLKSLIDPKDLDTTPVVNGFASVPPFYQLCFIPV
Outline: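 Inhibition of CYP2C19 was scored from loss of luminescence in a P450-Glo proluciferin substrate assay, NADPH-started and run 1 h at 37C, with ketoconazole as positive control.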

[2] = target: Cytochrome P450 2C9 (Homo sapiens) (UniProt P11712); test: Cytochrome P450 Family 2 Subfamily C Member 9 (CYP2C9) small molecule antagonists: luciferase reporter qHTS assay (AID 1671198); further: nearly all actives have a fitted effect of over 50% in size; further: potency means the concentration at half of the fitted maximal effect; on activity change, negative = inhibition: series mostly up to about 120 µM
Sequence of Cytochrome P450 2C9 (Homo sapiens) (P11712 whole entry, looked up): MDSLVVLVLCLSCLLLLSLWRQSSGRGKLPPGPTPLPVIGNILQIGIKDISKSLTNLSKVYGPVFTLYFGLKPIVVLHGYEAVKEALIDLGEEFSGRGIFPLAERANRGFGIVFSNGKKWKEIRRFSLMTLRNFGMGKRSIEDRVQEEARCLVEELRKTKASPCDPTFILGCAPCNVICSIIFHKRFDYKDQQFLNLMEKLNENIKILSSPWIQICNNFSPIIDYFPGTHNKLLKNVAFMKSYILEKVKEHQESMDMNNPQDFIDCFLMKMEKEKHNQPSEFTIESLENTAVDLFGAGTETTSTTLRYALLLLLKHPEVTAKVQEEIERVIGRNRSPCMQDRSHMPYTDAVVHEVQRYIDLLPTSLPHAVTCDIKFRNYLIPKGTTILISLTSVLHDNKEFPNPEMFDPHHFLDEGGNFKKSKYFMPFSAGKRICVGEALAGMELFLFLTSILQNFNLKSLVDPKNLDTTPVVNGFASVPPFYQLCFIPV
Outline: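 CYP2C9 activity was measured with a P450-Glo proluciferin substrate. Enzyme–substrate mix was held with compound for 10 min at room temperature, then NADPH regeneration solution was added for 1 h at 37C. Luciferin product was read as luminescence.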

[3] = target: Cytochrome P450 1A2 (Homo sapiens) (UniProt P05177); test: Cytochrome P450 Family 1 Subfamily A Member 2 (CYP1A2) small molecule antagonists: luciferase reporter qHTS assay (AID 1671199); further: nearly all actives have a fitted effect of over 50% in size; further: potency means the concentration at half of the fitted maximal effect; on activity change, negative = inhibition: series mostly up to about 120 µM
Sequence of Cytochrome P450 1A2 (Homo sapiens) (P05177 whole entry, looked up): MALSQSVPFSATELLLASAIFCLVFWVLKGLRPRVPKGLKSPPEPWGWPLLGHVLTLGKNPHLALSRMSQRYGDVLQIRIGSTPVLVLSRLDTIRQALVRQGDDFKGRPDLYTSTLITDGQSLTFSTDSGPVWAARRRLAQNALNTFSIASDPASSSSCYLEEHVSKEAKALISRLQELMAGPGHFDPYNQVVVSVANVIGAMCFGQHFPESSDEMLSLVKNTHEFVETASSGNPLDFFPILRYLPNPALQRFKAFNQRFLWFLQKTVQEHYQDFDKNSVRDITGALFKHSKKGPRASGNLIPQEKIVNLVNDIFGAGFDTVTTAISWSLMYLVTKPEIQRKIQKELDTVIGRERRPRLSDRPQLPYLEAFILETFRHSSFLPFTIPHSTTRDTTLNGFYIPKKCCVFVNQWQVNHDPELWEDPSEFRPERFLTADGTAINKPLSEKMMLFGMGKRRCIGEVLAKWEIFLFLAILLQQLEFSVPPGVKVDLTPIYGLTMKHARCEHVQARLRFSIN
Outline: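 Room-temperature CYP1A2 reaction with proluciferin substrate: compounds added from DMSO, 10 min preincubation, NADPH regeneration for 1 h. Luciferin detection reagent then added; luminescence recorded as RLU.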

[4] = target: Voltage-gated inwardly rectifying potassium channel KCNH2 (Homo sapiens) (UniProt Q12809); test: Human Ether-a-go-go-Related Gene (hERG) channel small molecule antagonists: fluorescence cell-based qHTS assay (AID 1671200);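 further: hERG-expressing U2OS cells given a thallium stimulus after FluxOR II dye loading; series mostly up to about 77 µM; nearly all actives have a fitted effect of over 50% in size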
Sequence of Voltage-gated inwardly rectifying potassium channel KCNH2 (Homo sapiens) (Q12809 whole entry, looked up): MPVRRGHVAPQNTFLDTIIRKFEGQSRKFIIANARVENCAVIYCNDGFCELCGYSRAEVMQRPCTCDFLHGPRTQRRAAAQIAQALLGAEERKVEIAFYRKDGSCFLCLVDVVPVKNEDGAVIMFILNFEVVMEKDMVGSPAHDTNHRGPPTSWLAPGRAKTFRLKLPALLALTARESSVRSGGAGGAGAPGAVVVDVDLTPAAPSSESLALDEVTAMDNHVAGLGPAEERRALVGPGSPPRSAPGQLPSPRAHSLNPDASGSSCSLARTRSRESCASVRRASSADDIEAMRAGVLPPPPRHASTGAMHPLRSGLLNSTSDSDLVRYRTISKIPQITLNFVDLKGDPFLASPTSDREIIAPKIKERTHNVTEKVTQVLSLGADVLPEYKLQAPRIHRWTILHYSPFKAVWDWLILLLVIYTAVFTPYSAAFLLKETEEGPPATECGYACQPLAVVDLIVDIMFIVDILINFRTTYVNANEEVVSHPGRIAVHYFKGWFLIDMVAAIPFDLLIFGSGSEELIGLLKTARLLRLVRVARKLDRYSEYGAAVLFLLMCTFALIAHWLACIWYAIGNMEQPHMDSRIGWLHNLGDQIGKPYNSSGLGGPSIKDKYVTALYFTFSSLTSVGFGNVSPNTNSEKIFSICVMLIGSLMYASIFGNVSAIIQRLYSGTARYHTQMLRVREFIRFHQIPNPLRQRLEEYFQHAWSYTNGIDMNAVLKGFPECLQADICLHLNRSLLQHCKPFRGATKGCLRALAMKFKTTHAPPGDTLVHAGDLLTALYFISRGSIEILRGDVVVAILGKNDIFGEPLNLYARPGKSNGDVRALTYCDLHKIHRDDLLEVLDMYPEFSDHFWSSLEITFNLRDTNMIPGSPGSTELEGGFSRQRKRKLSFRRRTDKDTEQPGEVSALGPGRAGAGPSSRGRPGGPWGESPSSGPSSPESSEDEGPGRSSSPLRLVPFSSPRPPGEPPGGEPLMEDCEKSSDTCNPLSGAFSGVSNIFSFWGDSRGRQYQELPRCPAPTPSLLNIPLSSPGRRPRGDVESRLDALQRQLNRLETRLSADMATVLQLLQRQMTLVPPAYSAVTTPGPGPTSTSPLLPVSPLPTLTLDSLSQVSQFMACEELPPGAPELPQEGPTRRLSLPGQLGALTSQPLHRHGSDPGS
Outline: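 Channel function was assessed by thallium flux. Cells seeded the previous day and kept at 37 C took up FluxOR II dye over 1 h in the dark at room temperature, then sat another 10 min before stimulation.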

[5] = target: Cytochrome P450 3A4 (Homo sapiens) (UniProt P08684); test: Cytochrome P450 Family 3 Subfamily A Member 4 (CYP3A4) small molecule antagonists: luciferase reporter qHTS assay (AID 1671201); further: nearly all actives have a fitted effect of over 50% in size; further: potency means the concentration at half of the fitted maximal effect; on activity change, negative = inhibition: series mostly up to about 120 µM
Sequence of Cytochrome P450 3A4 (Homo sapiens) (P08684 whole entry, looked up): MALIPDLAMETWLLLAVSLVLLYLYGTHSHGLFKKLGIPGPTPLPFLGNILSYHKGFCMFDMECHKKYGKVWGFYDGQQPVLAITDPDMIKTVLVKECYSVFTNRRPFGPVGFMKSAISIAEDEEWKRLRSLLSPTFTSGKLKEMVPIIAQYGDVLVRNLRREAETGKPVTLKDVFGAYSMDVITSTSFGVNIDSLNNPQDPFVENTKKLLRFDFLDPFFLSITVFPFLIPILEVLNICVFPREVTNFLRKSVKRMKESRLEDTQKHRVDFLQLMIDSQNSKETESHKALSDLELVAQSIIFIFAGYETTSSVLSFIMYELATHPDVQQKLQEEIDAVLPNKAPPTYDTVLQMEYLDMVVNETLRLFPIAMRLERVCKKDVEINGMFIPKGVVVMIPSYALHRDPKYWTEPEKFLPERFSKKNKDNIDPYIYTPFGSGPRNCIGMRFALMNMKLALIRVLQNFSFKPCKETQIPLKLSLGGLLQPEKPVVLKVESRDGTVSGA
Outline: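 Compounds in DMSO were pin-transferred onto CYP3A4 enzyme-substrate mix and held 10 min at room temperature. NADPH regenerating solution started the reaction for 1 h; luciferin detection reagent stopped it, and luminescence was read after 20 min.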

How did the Potency [1] turn out when O=C(c1ccco1)N1CCNCC1 was run?
Its Potency is “inactive”.

What about the Potency [2] of the same compound?
The Potency was “inactive”.

And the Potency [3]?
The Potency was “inactive”.

And the Potency [4]?
The Potency was “inactive”.

What about the Potency [5] of the same compound?
Its Potency is “inactive”.

CC1=C(C)C(=O)C(C(CCCCCC(=O)O)c2ccccc2)=C(C)C1=O (centres undefined) was tested. Which Potency [1] did it give?
The Potency was 24.5 µM (active).

And the Potency [2]?
The Potency was 17.4 µM (active).

What about the Potency [3] of the same compound?
The Potency was “inactive”.

What about the Potency [4] of the same compound?
The Potency was “inactive”.

What about the Potency [5] of the same compound?
Its Potency is “inactive”.

CCCC(=O)OCCC(C)C was tested. Which Potency [1] did it give?
The Potency was “inactive”.

And the Potency [2]?
The Potency was “inactive”.

What about the Potency [3] of the same compound?
Its Potency is “inactive”.

What about the Potency [4] of the same compound?
The Potency was “inactive”.

And the Potency [5]?
The Potency was “inactive”.

With Nc1ccc(-c2ccc(F)cc2)cc1 as the compound, how does the Potency [1] read?
Its Potency is 8.94 µM (active).

What about the Potency [2] of the same compound?
The Potency was 14.2 µM (active).

What about the Potency [3] of the same compound?
Its Potency is 0.502 µM (active).

And the Potency [4]?
Its Potency is “inactive”.

What about the Potency [5] of the same compound?
Its Potency is 11.2 µM (active).

How did the activity change, negative = inhibition [1] turn out when O=C(O)c1ccc2c(c1)nc(C(=O)NC1CCN(C3CC3)CC1)n2Cc1cc(-c2ccc(Cl)s2)on1 was run?
Its activity change, negative = inhibition is 14.2% [at 23.6 µM].

What about the activity change, negative = inhibition [2] of the same compound?
Its activity change, negative = inhibition is -6.17% [at 23.6 µM].

What about the activity change, negative = inhibition [3] of the same compound?
Its activity change, negative = inhibition is 0.996% [at 23.6 µM].

And the activity change, negative = inhibition [4]?
The activity change, negative = inhibition was -1.6% [at 15.8 µM].

What about the activity change, negative = inhibition [5] of the same compound?
The activity change, negative = inhibition was 1.57% [at 23.6 µM].

How did the Potency [1] turn out when CC1(C)CC(=O)CC(C)(C)N1 was run?
Its Potency is “inactive”.

What about the Potency [2] of the same compound?
The Potency was “inactive”.

What about the Potency [3] of the same compound?
Its Potency is “inactive”.

What about the Potency [4] of the same compound?
Its Potency is “inactive”.

What about the Potency [5] of the same compound?
Its Potency is “inactive”.

C[C@H](N)C(=O)N[C@@H](C)C(=O)NC1[C@H]2CN(c3nc4c(cc3F)c(=O)c(C(=O)O)cn4-c3ccc(F)cc3F)C[C@@H]12 (some centres undefined) was tested. Which Potency [1] did it give?
The Potency was “inactive”.

What about the Potency [2] of the same compound?
Its Potency is “inactive”.

What about the Potency [4] of the same compound?
The Potency was “inactive”.

And the Potency [5]?
Its Potency is 12.3 µM (active).

What does the source list for COc1ccc(CN(CCN(C)C)c2ncccn2)cc1?
Potency [1]: 21.9 µM (active); Potency [2]: inactive; Potency [4]: inactive; Potency [5]: inactive

How did the Potency [1] turn out when O=C1CCCN1CCO was run?
The Potency was “inactive”.

What about the Potency [2] of the same compound?
The Potency was “inactive”.

What about the Potency [3] of the same compound?
The Potency was 39.9 µM (active).

What about the Potency [4] of the same compound?
The Potency was “inactive”.

And the Potency [5]?
The Potency was “inactive”.

How did the Potency [1] turn out when O=C(Nc1ccccc1)c1cc([N+](=O)[O-])ccc1Cl was run?
The Potency was 22.4 µM (active).

What about the Potency [2] of the same compound?
Its Potency is 31.7 µM (active).

What about the Potency [3] of the same compound?
Its Potency is 7.96 µM (active).

And the Potency [4]?
The Potency was “inactive”.

What about the Potency [5] of the same compound?
Its Potency is 35.6 µM (active).

For C=CCCC, which Potency [1] is on record?
Its Potency is “inactive”.

And the Potency [2]?
Its Potency is “inactive”.

What about the Potency [3] of the same compound?
The Potency was “inactive”.

And the Potency [4]?
The Potency was “inactive”.

What about the Potency [5] of the same compound?
The Potency was “inactive”.

What does the source list for O=C1C=CCCC1?
Potency [1]: inactive; Potency [2]: inactive; Potency [3]: inactive; Potency [4]: inactive; Potency [5]: inactive

For CC(C)(O)C(=O)O, which Potency [1] is on record?
Its Potency is “inactive”.

What about the Potency [2] of the same compound?
The Potency was “inactive”.

And the Potency [4]?
Its Potency is “inactive”.

And the Potency [5]?
Its Potency is “inactive”.

Which Potency [1] does the source give for O=P(c1ccccc1)(c1ccccc1)c1ccccc1 here?
The Potency was 5.64 µM (active).

What about the Potency [2] of the same compound?
The Potency was 6.33 µM (active).

What about the Potency [4] of the same compound?
Its Potency is “inactive”.

What does the source list for CC(COc1ccccc1)NC(C)C(O)c1ccc(O)cc1 (centres undefined)?
Potency [1]: 8.71 µM (active); Potency [2]: 15.5 µM (active); Potency [3]: 17.4 µM (active); Potency [4]: inactive; Potency [5]: inactive

Which Potency [1] does the source give for O=C(OCCCCCOC(=O)c1ccccc1)c1ccccc1 here?
Its Potency is 56.4 µM (active).

And the Potency [2]?
Its Potency is 11.2 µM (active).

What about the Potency [3] of the same compound?
Its Potency is 7.96 µM (active).

What about the Potency [4] of the same compound?
Its Potency is “inactive”.

And the Potency [5]?
Its Potency is “inactive”.

Which results are given for NC(=O)c1ccccc1?
Potency [1]: inactive; Potency [2]: inactive; Potency [3]: inactive; Potency [4]: inactive; Potency [5]: inactive

What does the source list for CC(=O)c1ccc(Cl)c(Cl)c1Cl?
Potency [1]: 70.9 µM (active); Potency [2]: inactive; Potency [3]: 11.2 µM (active); Potency [4]: inactive; Potency [5]: inactive

CC/C=C/CCO was tested. Which Potency [1] did it give?
Its Potency is “inactive”.

What about the Potency [2] of the same compound?
The Potency was “inactive”.

And the Potency [3]?
Its Potency is 36.2 µM (active).

What about the Potency [4] of the same compound?
Its Potency is “inactive”.

And the Potency [5]?
Its Potency is “inactive”.

Which Potency [1] does the source give for CC1(C)C(=O)NC(=O)N1CO here?
The Potency was “inactive”.

What about the Potency [2] of the same compound?
The Potency was “inactive”.

And the Potency [3]?
Its Potency is “inactive”.

What about the Potency [4] of the same compound?
Its Potency is “inactive”.

What about the Potency [5] of the same compound?
Its Potency is “inactive”.

For Cc1nc(C)c(C)nc1C, which Potency [1] is on record?
Its Potency is “inactive”.

What about the Potency [2] of the same compound?
Its Potency is “inactive”.

And the Potency [3]?
Its Potency is 35.6 µM (active).

What about the Potency [4] of the same compound?
The Potency was “inactive”.

And the Potency [5]?
Its Potency is “inactive”.

OCCOc1cccc(OCCO)c1 was tested. Which Potency [1] did it give?
Its Potency is “inactive”.

And the Potency [2]?
Its Potency is “inactive”.

And the Potency [4]?
Its Potency is “inactive”.

And the Potency [5]?
The Potency was “inactive”.

Which results are given for C[C@H]1C[C@H]2[C@@H]3CCC4=CC(=O)C=C[C@]4(C)[C@@]3(F)[C@@H](O)C[C@]2(C)[C@@]1(O)C(=O)COP(=O)(O)O?
Potency [1]: inactive; Potency [2]: inactive; Potency [3]: inactive; Potency [4]: inactive; Potency [5]: inactive

What does the source list for FC1(F)C(F)(F)C(F)(F)C2(F)C(F)(C1(F)F)C(F)(F)C(F)(F)C1(F)C(F)(F)C(F)(F)C(F)(F)C(F)(F)C12F (centres undefined)?
Potency [1]: inactive; Potency [2]: inactive; Potency [3]: inactive; Potency [4]: inactive; Potency [5]: inactive

What does the source list for Cc1ccc(Cl)c(OCC(O)CNC(C)(C)C)c1 (centres undefined)?
Potency [1]: inactive; Potency [2]: inactive; Potency [3]: inactive; Potency [5]: inactive

CC(C)(C)N was tested. Which Potency [1] did it give?
The Potency was “inactive”.

What about the Potency [2] of the same compound?
The Potency was “inactive”.

What about the Potency [3] of the same compound?
Its Potency is “inactive”.

What about the Potency [4] of the same compound?
The Potency was “inactive”.

What about the Potency [5] of the same compound?
Its Potency is “inactive”.

For CCCC(=O)OCc1ccccc1, which Potency [1] is on record?
The Potency was “inactive”.

What about the Potency [2] of the same compound?
The Potency was “inactive”.

And the Potency [3]?
The Potency was “inactive”.

What about the Potency [4] of the same compound?
Its Potency is “inactive”.

And the Potency [5]?
The Potency was “inactive”.

What does the source list for N#CCCCC(C#N)CCC#N (centres undefined)?
Potency [1]: inactive; Potency [2]: 39.9 µM (active); Potency [3]: inactive; Potency [4]: inactive; Potency [5]: inactive

How did the Potency [1] turn out when CCc1ccc2c(c1)C(=O)c1ccccc1C2=O was run?
Its Potency is 11.2 µM (active).

What about the Potency [2] of the same compound?
Its Potency is 10 µM (active).

And the Potency [3]?
Its Potency is 2.24 µM (active).

And the Potency [5]?
The Potency was 17.8 µM (active).

Which results are given for COC(=O)c1cc(Cl)ccc1[N+](=O)[O-]?
Potency [1]: 79.6 µM (active); Potency [2]: inactive; Potency [3]: 7.96 µM (active); Potency [4]: inactive; Potency [5]: inactive

Which results are given for C=CC(C)CCC=C(C)C (centres undefined)?
Potency [1]: inactive; Potency [2]: inactive; Potency [4]: inactive; Potency [5]: inactive

How did the Potency [1] turn out when COc1cc(CNC(=O)CCCC/C=C/C(C)C)ccc1O was run?
Its Potency is 9.77 µM (active).

And the Potency [2]?
Its Potency is 9.77 µM (active).

What about the Potency [3] of the same compound?
The Potency was 30.9 µM (active).

What about the Potency [4] of the same compound?
Its Potency is “inactive”.

And the Potency [5]?
The Potency was 12.3 µM (active).

For CCCc1nc(C)c2c(=O)[nH]c(-c3cc(S(=O)(=O)N4CCN(CC)CC4)ccc3OCC)nn12, which Potency [1] is on record?
The Potency was “inactive”.

What about the Potency [3] of the same compound?
The Potency was “inactive”.

What about the Potency [4] of the same compound?
The Potency was “inactive”.
